Assay [1] has as its system Jurkat. The experiment in a line: mean cell size (FSC-A) relative to DMSO control (fraction of control); higher = larger cells. To be noted: 48 h. Summed up: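 Jurkat cells seeded at 600 cells/µl were incubated 1 h, then exposed for 48h to the Enzo Screen-Well FDA Approved Drug Library v2.0 at 25µM in 0.9% (v/v) final DMSO. Drugs that cut counts below 20% of controls were diluted 10-fold and retested, down to 25nM. Cell count and mean cell size (forward scatter area) were read on an Accuri C6 flow cytometer, relative to solvent-only controls. Plates held 6-12 controls; values are means of 3 biological replicates.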

The subject of assay [2] is Jurkat. The experiment in a line: cell count relative to DMSO control (fraction of control); higher = more cells (less growth inhibition). To be noted: 48 h.

Where a name gives a salt, the structure may show the parent alone. ± gives the standard deviation.

For `C=C[C@H]1CN2CC[C@H]1C[C@H]2[C@H](O)c1ccnc2ccc(OC)cc12` [Quinine·HCl·H2O] (concentration: 25 µM), in the assay on Jurkat [1], the mean cell size came out at 1.06 ± 0.055. The compound further returned a cell count with Jurkat [2] of 0.637 ± 0.18.

Compound `OC(Cn1cncn1)(Cn1cncn1)c1ccc(F)cc1F` [Fluconazole] (concentration: 25 µM) had a mean cell size in the assay on Jurkat [1] of 0.969 ± 0.054. Moreover, the cell count in the assay with Jurkat [2] was 0.325 ± 0.14.

In the assay with Jurkat [1], `Clc1ccc(COC(Cn2ccnc2)c2ccc(Cl)cc2Cl)cc1` (stereo not drawn) [Econazole Nitrate] (concentration: 25 µM) registered a mean cell size of 0.959 ± 0.03. The cell count in the assay on Jurkat [2] was 0.774 ± 0.096.

Compound `CO/N=C(\C(=O)N[C@@H]1C(=O)N2C(C(=O)O)=C(COC(C)=O)CS[C@H]12)c1csc(N)n1` [Cefotaxime Acid] (concentration: 25 µM) yielded a mean cell size with Jurkat [1] of 0.944 ± 0.025. Also, in the assay with Jurkat [2], the cell count was 0.957 ± 0.025.

For `Nc1ncn([C@H]2C[C@H](O)[C@@H](CO)O2)c(=O)n1` [Decitabine] (concentration: 2.5 µM), the mean cell size with Jurkat [1] turned out to be 1 ± 0.018. The compound also came in with a cell count in the assay with Jurkat [2] of 0.363 ± 0.035.

Compound `CC(=O)CCCCn1c(=O)c2c(ncn2C)n(C)c1=O` [Pentoxifylline] (concentration: 25 µM) showed a mean cell size in the assay with Jurkat [1] of 0.977 ± 0.028. Also, the cell count with Jurkat [2] came to 1.09 ± 0.12.

As for `Nc1ccn([C@@H]2O[C@H](CO)[C@@H](O)[C@@H]2O)c(=O)n1` [Cytarabine] (concentration: 25 nM), the mean cell size in the assay with Jurkat [1] is 1.18 ± 0.05. In the assay on Jurkat [2], this compound showed a cell count of 0.297 ± 0.088.

With `C[C@]12CCC3=C4CCC(=O)C=C4CC[C@H]3[C@@H]1CC[C@@]2(O)CC#N` [Dienogest] (concentration: 25 µM), in the assay with Jurkat [1], the mean cell size was found to be 0.963 ± 0.035. For the same compound, the cell count with Jurkat [2] came to 0.827 ± 0.15.

Take `CCCCNc1cc(C(=O)O)cc(S(N)(=O)=O)c1Oc1ccccc1` [Bumetanide] (concentration: 25 µM): the mean cell size with Jurkat [1] is 0.952 ± 0.015. In the assay on Jurkat [2], the cell count amounted to 0.863 ± 0.022.
